Experimental data as given in the supplement of paper PMC3545927.
The other results are listed elsewhere or left out. No count for the full screen is at hand.

B1: HC125 (peptide)
chain: CAEVVISTWVAGNASASA
B2: HC1176 (peptide)
chain: CACGAEITGHAGNASASA
B3: HC2363 (peptide)
chain: CAEVPCHAPSAGNASASA
B4: HC2408 (peptide)
chain: CAEVPCHRPWAGNASASA
B5: FS-2212 (peptide)
chain: CARIERVIGAAGNASASA
B6: FS-2168 (peptide)
chain: CARQGRVISVAGNASASA
B7: FS-292 (peptide)
chain: CARVARERRWAGNASASA
B8: FS-187 (peptide)
chain: CARIERVARVAGNASASA
B9: FS-1608 (peptide)
chain: CARQGRIARVAGNASASA
B10: FS-1159 (peptide)
chain: CARPGRPARVAGNASASA
B11: HC1947 (peptide)
chain: CAFCTTPCSGAGNASASA
B12: HC1212 (peptide)
chain: CATGMTTDNLAGNASASA
B13: HC371 (peptide)
chain: CAHLNSTALNAGNASASA
B14: HC646 (peptide)
chain: CAVEPVVFSQAGNASASA
B15: HC2486 (peptide)
chain: CASMPCSAHLAGNASASA
B16: HC1682 (peptide)
chain: CAQEECSQHLAGNASASA
B17: FS-2422 (peptide)
chain: CARKIRVNGTAGNASASA
B18: HC445 (peptide)
chain: CACVIGGAGNAGNASASA
B19: FS-2447 (peptide)
chain: CARQVRGVTQAGNASASA
B20: FS-1726 (peptide)
chain: CARKIRTVGNAGNASASA
B21: FS-3045 (peptide)
chain: CARQVRCVGNAGNASASA
B22: FS-1766 (peptide)
chain: CARQARRVGGAGNASASA
B23: HC359 (peptide)
chain: CASGFVSLLAAGNASASA
B24: HC765 (peptide)
chain: CAVFTDNSSPAGNASASA
B25: HC1598 (peptide)
chain: CAEPLDLPPIAGNASASA
B26: HC1097 (peptide)
chain: CAVPSTEDLVAGNASASA
B27: FS-3120 (peptide)
chain: CARVMRWNSKAGNASASA
B28: FS-3240 (peptide)
chain: CARVRRLVRHAGNASASA
B29: FS-2107 (peptide)
chain: CARVRRAVRIAGNASASA
B30: HC1030 (peptide)
chain: CAASRQAEVIAGNASASA
B31: FS-1667 (peptide)
chain: CAAVRRLVGNAGNASASA
B32: FS-3124 (peptide)
chain: CARVRRAWVIAGNASASA
B33: FS-2622 (peptide)
chain: CARVRRANTFAGNASASA
B34: FS-3175 (peptide)
chain: CARVRRRSVQAGNASASA
B35: HC955 (peptide)
chain: CAYQATVCARAGNASASA
B36: HC616 (peptide)
chain: CAYFVRVQGLAGNASASA
B37: HC503 (peptide)
chain: CALSTGLIHLAGNASASA
B38: HC783 (peptide)
chain: CAAAQGYKVLAGNASASA
B39: HC1359 (peptide)
chain: CADPDLSDGSAGNASASA
B40: HC2096 (peptide)
chain: CAVVCCSMSGAGNASASA
B41: FS-2765 (peptide)
chain: CARQRRPHGGAGNASASA
B42: FS-2357 (peptide)
chain: CARPLRDAGGAGNASASA
B43: FS-3230 (peptide)
chain: CARQRRAAKGAGNASASA
B44: FS-3034 (peptide)
chain: CARQKKTTGGAGNASASA
B45: FS-2684 (peptide)
chain: CARILRSAWGAGNASASA
B46: FS-1723 (peptide)
chain: CARIRRNAKGAGNASASA
B47: FS-2714 (peptide)
chain: CARLRRFQKGAGNASASA
B48: FS-2588 (peptide)
chain: CARQRRAAGGAGNASASA
B49: FS-2945 (peptide)
chain: CARHRRIHSGAGNASASA
B50: FS-2144 (peptide)
chain: CARHRRAAGGAGNASASA

Biological target: furin, P09958
Sequence (P09958 whole entry): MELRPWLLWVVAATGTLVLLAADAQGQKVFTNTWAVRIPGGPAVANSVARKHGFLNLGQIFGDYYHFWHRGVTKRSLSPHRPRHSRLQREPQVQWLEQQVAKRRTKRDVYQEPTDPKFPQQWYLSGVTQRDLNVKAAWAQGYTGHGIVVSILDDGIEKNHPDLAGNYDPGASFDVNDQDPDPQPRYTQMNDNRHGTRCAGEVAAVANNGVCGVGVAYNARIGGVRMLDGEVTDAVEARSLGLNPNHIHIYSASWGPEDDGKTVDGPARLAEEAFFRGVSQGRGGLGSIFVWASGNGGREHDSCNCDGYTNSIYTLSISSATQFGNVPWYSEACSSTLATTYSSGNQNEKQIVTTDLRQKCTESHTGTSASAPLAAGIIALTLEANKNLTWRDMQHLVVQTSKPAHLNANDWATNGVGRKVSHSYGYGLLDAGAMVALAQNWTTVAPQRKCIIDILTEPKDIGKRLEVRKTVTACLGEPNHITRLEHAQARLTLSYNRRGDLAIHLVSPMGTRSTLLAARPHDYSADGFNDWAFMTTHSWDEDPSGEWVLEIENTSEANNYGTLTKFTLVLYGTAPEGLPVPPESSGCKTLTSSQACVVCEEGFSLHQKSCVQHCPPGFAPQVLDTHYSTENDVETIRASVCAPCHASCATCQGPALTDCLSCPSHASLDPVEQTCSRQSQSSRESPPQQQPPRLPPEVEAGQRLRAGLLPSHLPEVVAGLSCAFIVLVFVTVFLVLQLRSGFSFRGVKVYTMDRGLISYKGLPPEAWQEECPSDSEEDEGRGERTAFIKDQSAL
Assay: furin cleavage Z-score vs untreated control; higher = more cleavage, active = 3.5 or more, inactive = 1 or less, 8 variable residues between constant flanks
How it was run: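 Reactions of 0.01 ml ran for 7.5, 15 or 30 min in 50 mM HEPES pH 7.5 with CaCl2 and NaCl, at 1:10 enzyme:substrate. In them, purified furin acted on bead-held 8-mer peptides fused to a cDNA oligonucleotide. The cleavage Z-score was obtained by lowess-adjusting log sequencing counts of released DNA against furin-free reactions and scaling by median absolute deviation.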

Sequence | furin cleavage Z-score (7.5 min) | furin cleavage Z-score (15 min) | furin cleavage Z-score (30 min)
B1 | 0.441 (inactive) | -0.457 (inactive) | -1.26 (inactive)
B2 | -2.29 (inactive) | -1.09 (inactive) | -4.52 (inactive)
B3 | 0.635 (inactive) | 1.02 | 0.728 (inactive)
B4 | -0.0166 (inactive) | 0.18 (inactive) | 0.457 (inactive)
B5 | 0.267 (inactive) | -1.07 (inactive) | 0.338 (inactive)
B6 | -2.08 (inactive) | -0.187 (inactive) | 0.163 (inactive)
B7 | 7.91 (active) | 11.7 (active) | 9.72 (active)
B8 | 2.36 | 1.28 | 4.15 (active)
B9 | 4.13 (active) | 2.36 | 3.61 (active)
B10 | -0.325 (inactive) | -0.113 (inactive) | -0.65 (inactive)
B11 | 1.42 | -0.358 (inactive) | -1.43 (inactive)
B12 | -0.509 (inactive) | 1.51 | -0.989 (inactive)
B13 | 1.65 | 0.509 (inactive) | 0.52 (inactive)
B14 | -0.426 (inactive) | 0.0995 (inactive) | -0.8 (inactive)
B15 | -0.177 (inactive) | 1.03 | -0.00604 (inactive)
B16 | -0.746 (inactive) | 0.819 (inactive) | 1.15
B17 | -0.334 (inactive) | 0.321 (inactive) | -1.68 (inactive)
B18 | -1.36 (inactive) | -2.02 (inactive) | -1.24 (inactive)
B19 | -1.36 (inactive) | 0.0563 (inactive) | 0.556 (inactive)
B20 | 5.44 (active) | 7.79 (active) | 7.77 (active)
B21 | 3.15 | 3.4 | 5.33 (active)
B22 | -0.614 (inactive) | -0.316 (inactive) | -0.000733 (inactive)
B23 | 0.181 (inactive) | 0.268 (inactive) | 0.641 (inactive)
B24 | -0.215 (inactive) | -0.103 (inactive) | 0.299 (inactive)
B25 | 0.806 (inactive) | 1.44 | 0.441 (inactive)

Sequence | furin cleavage Z-score (7.5 min) | furin cleavage Z-score (15 min) | furin cleavage Z-score (30 min)
B26 | -2.52 (inactive) | -0.505 (inactive) | 0.561 (inactive)
B27 | -0.31 (inactive) | 0.804 (inactive) | 2.88
B28 | 12.5 (active) | 11.6 (active) | 9.85 (active)
B29 | 2.88 | 2.85 | 5.12 (active)
B30 | -0.216 (inactive) | -0.538 (inactive) | -1.56 (inactive)
B31 | -1.38 (inactive) | -1.34 (inactive) | -1.08 (inactive)
B32 | 1.98 | 4.98 (active) | 7.77 (active)
B33 | 3.44 | 5.83 (active) | 5.99 (active)
B34 | 0.273 (inactive) | 0.235 (inactive) | 0.754 (inactive)
B35 | 1.06 | 0.432 (inactive) | -1.24 (inactive)
B36 | 0.749 (inactive) | 0.0281 (inactive) | 0.654 (inactive)
B37 | 1.35 | 0.833 (inactive) | 1.12
B38 | 0.259 (inactive) | 0.477 (inactive) | -0.5 (inactive)
B39 | -1.03 (inactive) | -0.792 (inactive) | -0.78 (inactive)
B40 | -0.582 (inactive) | -1.33 (inactive) | -0.463 (inactive)
B41 | -0.899 (inactive) | -0.697 (inactive) | -0.913 (inactive)
B42 | 0.0621 (inactive) | -0.105 (inactive) | -0.644 (inactive)
B43 | 5.82 (active) | 8.24 (active) | 7.16 (active)
B44 | -1.15 (inactive) | -0.895 (inactive) | -0.562 (inactive)
B45 | -1.8 (inactive) | 0.635 (inactive) | 0.838 (inactive)
B46 | 9.77 (active) | 9.21 (active) | 7.23 (active)
B47 | -0.592 (inactive) | -0.736 (inactive) | -0.569 (inactive)
B48 | 4.04 (active) | 2.03 | 3.5 (active)
B49 | -0.899 (inactive) | -0.653 (inactive) | -0.511 (inactive)
B50 | 5.47 (active) | 4.69 (active) | 5.6 (active)
